{"source": "PubChem BioAssay AID488969", "about": "(Vanderbilt High Throughput Screening Facility, 2010)", "note": "Whole data set: some 110,000 compounds, median “z-score” near -0.1, cut for the highest 2% near 2. The full list was thinned out, with the highest values kept by preference. Calls of active or inactive are those of the source.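 The calls were made as follows: active = z-score in the third read window above 3 or below -3; inactive = the rest.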", "data": [{"target": "Metabotropic glutamate receptor 8 (Rattus norvegicus) (UniProt P70579)", "sequence (P70579 whole entry, looked up)": "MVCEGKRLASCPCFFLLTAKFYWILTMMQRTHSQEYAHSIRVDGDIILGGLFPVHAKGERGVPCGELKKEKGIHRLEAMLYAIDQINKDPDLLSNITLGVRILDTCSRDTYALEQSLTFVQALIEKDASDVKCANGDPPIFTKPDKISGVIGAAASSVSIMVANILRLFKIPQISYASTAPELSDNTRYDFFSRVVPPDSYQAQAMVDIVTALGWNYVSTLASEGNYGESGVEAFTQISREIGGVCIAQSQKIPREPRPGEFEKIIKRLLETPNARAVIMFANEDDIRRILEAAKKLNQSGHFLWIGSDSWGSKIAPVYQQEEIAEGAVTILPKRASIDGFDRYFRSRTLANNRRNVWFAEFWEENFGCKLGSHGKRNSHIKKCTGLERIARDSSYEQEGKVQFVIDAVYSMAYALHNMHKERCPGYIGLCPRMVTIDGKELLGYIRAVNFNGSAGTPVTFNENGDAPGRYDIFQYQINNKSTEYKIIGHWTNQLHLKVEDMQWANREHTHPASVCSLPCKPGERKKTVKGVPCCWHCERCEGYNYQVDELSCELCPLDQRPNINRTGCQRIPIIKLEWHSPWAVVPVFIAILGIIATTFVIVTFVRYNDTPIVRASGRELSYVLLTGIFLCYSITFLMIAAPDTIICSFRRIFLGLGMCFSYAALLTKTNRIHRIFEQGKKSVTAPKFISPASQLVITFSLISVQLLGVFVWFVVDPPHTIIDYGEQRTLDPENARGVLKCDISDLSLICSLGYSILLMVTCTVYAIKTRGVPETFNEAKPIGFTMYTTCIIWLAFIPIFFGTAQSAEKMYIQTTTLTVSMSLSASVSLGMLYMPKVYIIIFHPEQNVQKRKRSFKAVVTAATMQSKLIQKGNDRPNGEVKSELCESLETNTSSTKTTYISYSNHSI", "assay": "mGluR8 Gi/Go-coupled signaling modulation – cell-based, rat, thallium flux, HTS, primary screen (AID 488969)", "settings": "HEK293 rat mGluR8, GIRK (G protein-gated inwardly rectifying potassium channel) thallium flux, FluoZin2; at 10 µM; stronger effect = higher value; submaximal glutamate (EC20) added with thallium", "values": [{"compound": "COc1nc2ccccc2c(=O)n1OCC(C)C", "z-score": 0.0226}, {"compound": "CCOC(=O)C1C(=O)NC(N2CCOCC2)=NC1c1ccco1", "note": "(stereo not drawn)", "z-score": -0.222}, {"compound": "O=[N+]([O-])c1ccc(Cl)c(S(=O)(=O)N2CCCCCC2)c1", "z-score": -0.0418}, {"compound": "COc1cc(CNC2CCCC2)cc(Cl)c1OCc1ccccc1F", "z-score": 2.5}, {"compound": "CC1(C(=O)N2CC3(CC(c4ccccc4)=NO3)C[C@H]2C(=O)NCC(N)=O)CC1", "note": "(stereo partly drawn)", "z-score": -0.0396}, {"compound": "O=C(CSc1nc(-c2ccco2)cc(C(F)(F)F)n1)N1CCN(c2ccc(Cl)cc2)CC1", "z-score": -0.455}, {"compound": "C=CCn1c(NCCc2ccccc2)nc2c1c(=O)n(C)c(=O)n2C", "z-score": 0.0292}, {"compound": "COc1ccc(-c2cc(C#N)nc(N3CCNCC3)n2)cc1", "z-score": 2.07}, {"compound": "COc1ccc(-c2ccc(/C=C3/C(=N)N4C=CSC4=NC3=O)o2)c([N+](=O)[O-])c1", "z-score": 0.455}, {"compound": "O=C(CCn1c(=S)[nH]c2ccccc2c1=O)N1CCOCC1", "z-score": 0.695}, {"compound": "Cc1cc(C)n(-c2nc3ccccc3c(=O)n2OCC(N)=O)n1", "z-score": -0.254}, {"compound": "CCn1c(SCC(=O)c2cc(C)n(C)c2C)nnc1-c1ccccc1", "z-score": 0.0656}, {"compound": "Cc1ccccc1OCCCC(=O)Nc1ccc2c(c1)OCO2", "z-score": 0.157}, {"compound": "O=C1CC(C(=O)Nc2ccccc2)C2(CCCC2)O1", "note": "(stereo not drawn)", "z-score": -0.154}, {"compound": "Cc1ccc(C(=O)NC(=S)Nc2ccccc2C(F)(F)F)c(C)c1", "z-score": 0.996}, {"compound": "CCCC(=O)OCC(=O)Nc1ccccc1Sc1ccccc1", "z-score": -0.604}, {"compound": "Clc1ccc(N=c2ssnc2Cl)cc1", "z-score": -0.0573}, {"compound": "CCCN(CCC)CCNC(=O)C(NS(=O)(=O)c1ccc2c(c1)CCC(=O)N2)c1ccccc1", "note": "(stereo not drawn)", "z-score": "10 (active)"}, {"compound": "CC(C)n1c2ccccc2c2nc3ccccc3nc21", "z-score": -0.47}, {"compound": "Cc1ccc(S(=O)(=O)N(C)CCCC(=O)Nc2cccc3ccccc23)cc1", "z-score": -0.456}, {"compound": "CC(OC(=O)C1=COCCO1)C(=O)Nc1ccc(Oc2ccccc2)cc1", "note": "(stereo not drawn)", "z-score": 0.0205}, {"compound": "O=C1Nc2ccccc2SC(c2ccccc2)C1O", "note": "(stereo not drawn)", "z-score": -0.0924}, {"compound": "Cn1c(SCC(=O)NNC(=O)Cc2ccccc2)nnc1-c1ccc(Cl)cc1", "z-score": -0.126}, {"compound": "Cn1ccnc1SCC(=O)c1cc2ccccc2o1", "z-score": 0.608}, {"compound": "CCCc1cc(C(=O)Nc2sc3c(c2C#N)CCC3)no1", "z-score": 2.21}, {"compound": "CC12CCC(C(=O)N(CSC(=S)N/N=C\\c3ccccc3)C1=O)C2(C)C", "note": "(stereo not drawn)", "z-score": "16.4 (active)"}, {"compound": "FC(F)Sc1ccc(NC(=S)NC2CCC(NC(=S)Nc3ccc(SC(F)F)cc3)CC2)cc1", "note": "(stereo not drawn)", "z-score": -0.2}, {"compound": "COC(=O)c1sccc1NC(=S)N1CCN(c2ccccc2)CC1", "z-score": -0.397}, {"compound": "O=c1[nH]c2ccc(Cl)cc2c(=O)n1Cc1ccco1", "z-score": "5.27 (active)"}, {"compound": "COC(=O)c1c(NC(=O)COC(=O)[C@@H](NS(=O)(=O)c2ccc(C)cc2)C(C)C)sc2c1CCC2", "z-score": 2.02}, {"compound": "CCOC(=O)CN1C(c2ccccc2O)Nc2ccc(Br)cc2C1c1ccccc1", "note": "(stereo not drawn)", "z-score": -0.45}, {"compound": "CC(=O)Nc1ccc(SCC(=O)c2cc(C)n(C)c2C)cc1", "z-score": -0.0734}, {"compound": "CCOC(=O)CN(C(=O)CSc1nnc(CNc2ccc(F)cc2)n1CC)c1ccc(F)cc1", "z-score": -0.599}, {"compound": "S=C(Nc1cccc(Cl)c1)Nc1cccc2cnccc12", "z-score": 2.74}, {"compound": "O=C(CN(C(=O)Cn1nnc(-c2cccs2)n1)c1ccc2c(c1)OCCO2)NC1CCCCC1", "z-score": -0.0843}, {"compound": "CCOC(=O)c1c(-c2ccccc2)oc2ccc(O)c(CN(C)C)c12", "z-score": -0.204}, {"compound": "COCCNC(=O)c1cc2ncc(Br)cn2n1", "z-score": 0.00586}, {"compound": "O=C(NCc1cccnc1)C1CCN(C(=O)c2ccc(Cl)cc2Cl)CC1", "z-score": -0.0203}, {"compound": "CCCCCCOC(=O)/C=C/c1c(C)[nH]c(=O)[nH]c1=O", "z-score": -0.139}, {"compound": "Cc1cc(N2CCC(C)CC2)n2nc(C)c(-c3ccccc3)c2n1", "z-score": -0.28}, {"compound": "S=C(N/N=C1\\C2CN3CCN(C2)CC1(c1ccccc1)C3)Nc1ccccc1", "z-score": 0.425}, {"compound": "COc1ccc2c(c1)C(NC(=O)C(F)(F)F)CC2=O", "note": "(stereo not drawn)", "z-score": 0.142}, {"compound": "COC(=O)c1c(NC(=O)COC(=O)c2ccc(C)s2)sc2c1CCCCC2", "z-score": 0.122}, {"compound": "S=c1[nH]cc(-c2ccccc2)n1-c1ccccc1Cl", "z-score": 0.447}, {"compound": "CC1CC(C)(C)CC2(C1)NC(=O)N(CC(=O)NCC(c1ccco1)N1CCCCC1)C2=O", "note": "(stereo not drawn)", "z-score": 0.771}, {"compound": "Nc1cc2c(cc1C(=O)c1ccccc1)OCCO2", "z-score": 0.199}, {"compound": "CCOc1c(OC(C)=O)ccc(/C=C/c2ccc3cccc(OC(C)=O)c3n2)c1[N+](=O)[O-]", "z-score": -0.227}, {"compound": "O=C(NC(=S)Nc1ccc(NC(=O)c2ccco2)cc1)c1ccccc1", "z-score": -0.416}, {"compound": "CCOc1ccc2nc(SCc3ccccc3C#N)sc2c1", "z-score": -0.141}, {"compound": "CC(C)=CCC/C(C)=C/C=N/NC(=O)c1ccccc1[N+](=O)[O-]", "z-score": -0.0423}, {"compound": "O=C1CC(N2CCN(Cc3ccccc3)CC2)C(=O)N1c1ccc2c(c1)OCCO2", "note": "(stereo not drawn)", "z-score": -0.057}, {"compound": "COc1ccc(C(CC(=O)O)NC(=O)c2sc3ccccc3c2Cl)cc1", "note": "(stereo not drawn)", "z-score": -0.476}, {"compound": "O=C(COc1ccccc1)Nc1nc(-c2cccs2)cs1", "z-score": 2.15}, {"compound": "Cc1cccc(-n2c(C)cc(/C=N/O)c2C)c1", "z-score": -0.205}, {"compound": "Cc1ccc(C(=O)N2CCN(c3ccc([N+](=O)[O-])c(N4CCOCC4)c3)CC2)cc1", "z-score": -0.394}, {"compound": "COc1cc(OC)c(-c2cc(C(=O)O)ccc2OC)c(OC)c1", "z-score": -0.305}, {"compound": "Cc1ccc(Cn2c(NCCc3ccccc3)nc3c2c(=O)n(C)c(=O)n3C)cc1", "z-score": -0.251}, {"compound": "CN=C1SC(CC(=O)Nc2sc(C)c(C)c2C(=O)OC)C(=O)N1C", "note": "(stereo not drawn)", "z-score": -0.51}, {"compound": "CN1C2C=C3C(C#N)=C(N)C(C#N)(C#N)[C@@H](c4cccc(F)c4)[C@@H]3C1CC2", "note": "(stereo partly drawn)", "z-score": 1.32}, {"compound": "COc1ccc(-n2c(C)cc(C(=O)CN3C(=O)c4ccccc4C3=O)c2C)cc1", "z-score": 0.595}, {"compound": "CCCn1nnnc1NC(=O)c1ccc2ccccc2c1", "z-score": "8.08 (active)"}, {"compound": "CCN(CC)c1ccc(NS(=O)(=O)c2ccc3c(c2)oc(=O)n3C)c(C)c1", "z-score": 0.308}, {"compound": "COC(=O)c1c(NC(=S)NC(=O)c2ccco2)sc2c1CCCC2", "z-score": "3.53 (active)"}, {"compound": "CCn1c(=NC(=O)CSC(C)=O)sc2cc(F)ccc21", "z-score": 0.658}, {"compound": "Cc1ccc(C)c(NC(=O)CS(=O)(=O)c2cn(C)c3ccccc23)c1", "z-score": 0.61}, {"compound": "Cc1ccc(SC(C)C(=O)Nc2ccc(S(=O)(=O)N3CCOCC3)cc2)cc1", "note": "(stereo not drawn)", "z-score": "6.05 (active)"}, {"compound": "CCn1c(O)c(N=NC2=NC(=O)CS2)c2ccccc21", "z-score": 0.217}, {"compound": "Cc1cccc(NC(=O)c2sc(Cl)nc2C)c1C", "z-score": 0.181}]}]}
